Measurements taken from the supplement of paper PMC11026393.

Test system: SH-SY5Y
Test: difference in mean normalized H2B-mRuby nuclear fluorescence intensity relative to DMSO control (normalized intensity difference (DMSO = 0)); higher = stronger increase in transgene reporter fluorescence
Conditions: 24 h
Protocol: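 Cancer cell lines stably expressing H2B-mRuby2 from a lentiviral PGK promoter were treated with each drug for 24 h and imaged on a Leica DMI8 (ex 541-551 / em 565-605 nm). Nuclei were segmented in CellProfiler. The value is the difference in mean per-nucleus normalized H2B-mRuby intensity versus DMSO-treated cells (about 3 repeats x 4 fields). Doxorubicin is itself fluorescent. Dasatinib is in nM.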

## COc1cc([C@@H]2c3cc4c(cc3[C@@H](O[C@@H]3O[C@@H]5CO[C@@H](C)O[C@H]5[C@H](O)[C@H]3O)[C@H]3COC(=O)[C@H]23)OCO4)cc(OC)c1O (concentration unit: uM)
concentration: 1
  difference: 0.0162
concentration: 2.5
  difference: 0.042
concentration: 5
  difference: 0.0775
concentration: 10
  difference: 0.0738
concentration: 20
  difference: 0.0983

## COc1cc2ncnc(Nc3ccc(F)c(Cl)c3)c2cc1OCCCN1CCOCC1 (concentration unit: uM)
concentration: 1
  difference: 0.0355
concentration: 2.5
  difference: 0.0288
concentration: 5
  difference: 0.0297
concentration: 10
  difference: 0.0546
concentration: 20
  difference: 0.086

## Nc1ncn([C@@H]2O[C@H](CO)[C@@H](O)[C@H]2O)c(=O)n1 (concentration unit: uM)
concentration: 1
  difference: 0.0451
concentration: 2.5
  difference: 0.0373
concentration: 5
  difference: 0.0486
concentration: 10
  difference: 0.0991
concentration: 20
  difference: 0.0901

## Cc1[nH]c2ccccc2c1CCNCc1ccc(/C=C/C(=O)NO)cc1 (concentration unit: nM)
concentration: 10
  difference: 0.13
concentration: 50
  difference: 0.783
concentration: 100
  difference: 1.09
concentration: 250
  difference: 1.19
concentration: 500
  difference: 1.16

## Cc1nc(Nc2ncc(C(=O)Nc3c(C)cccc3Cl)s2)cc(N2CCN(CCO)CC2)n1 (concentration unit: nM)
concentration: 25
  difference: 0.0391
concentration: 100
  difference: 0.111
concentration: 250
  difference: 0.137
concentration: 1000
  difference: 0.178
concentration: 2500
  difference: 0.156

## COc1cccc2c1C(=O)c1c(O)c3c(c(O)c1C2=O)C[C@@](O)(C(=O)CO)C[C@@H]3O[C@H]1C[C@H](N)[C@H](O)[C@H](C)O1 (concentration unit: nM)
concentration: 25
  difference: -0.0232
concentration: 100
  difference: 0.0095
concentration: 250
  difference: 0.0862
concentration: 1000
  difference: 0.155
concentration: 2500
  difference: 0.202
